Only some compounds are listed: those with a hit (about 4.7% of all), similar ones and a draw of the others.
TWEAK Fn14 block = TWEAK-Fn14 signaling inhibition; inhibition, % at 10 µM; TWEAK-stimulated Fn14 reporter cells, luciferase luminescence, 8 h; 360,000 compounds, 2% hits; AID 1159606; in the data active = inhibition above about 50%
HSF1 inhib = HSF1 inhibition; NIH3T3-HGL HSE-luciferase, MG132-induced, luminescence 8 h; hits give low values; activity change, negative = inhibition, % at 7.5 µM (by protocol); 300,000 compounds, 0.77% hits;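 active = more than half of replicate wells show activity change below -50%, luminescence cut by over half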;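 note: luciferase reports HSF-1 transcriptional activity via heat shock element; 0% = median of DMSO wells and -100% = zero luminescence signal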
HSP90 inh = inhibitors of HSP90 luciferase refolding in rabbit reticulocyte lysate. inhibition, % at 5.6 µM. 290,000 compounds, 0.91% hits. luciferase refolding luminescence, 3 h. AID 1789;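 active = inhibition above the screen-wide mean plus 3 SD, computed separately per campaign, cut at about 16% in these data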;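 note: 0% = DMSO wells and 100% = 60 µM geldanamycin wells; inhibitors lower the luminescence because luciferase stays unfolded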
HSF1 activator = increases HSF-1 driven luciferase reporter signal; 300,000 compounds, 1.7% hits; NIH3T3-HGL HSF-1 luciferase reporter, MG132, 8 h; 100% = twice DMSO control signal; AID 504408; activation, % at 9 µM;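 active = mean replicate activation of at least 50% with a set share of replicates each reaching 50%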;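 note: 0% = median of the neutral control wells and 100% = twice that signal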
EBV LMP1 NFkB = reduces LMP1-driven NF-kappaB luciferase signal. LMP1-induced NF-kappaB luciferase reporter cells, luminescence. inhibition, % at 12.5 µM. 350,000 compounds, 0.69% hits. AID 504558; in the data active = inhibition above about 41%;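 note: 0% = neutral control wells and 100% = reference inhibitor control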
TROY signal inh = inhibitors of TROY-dependent NF-kB signaling | inhibition, % at 10 µM | Q293 LMP1-TROYcd NF-kB luciferase reporter, 4 h | 360,000 compounds, 0.98% hits | AID 1347056;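 active = compounds whose plate-normalised and pattern-corrected inhibition of the luciferase reporter signal at the single screening dose is 50% or more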
HSP90 inh confirm = confirmation of HSP90 inhibitors; shares compounds with HSP90 inh; rabbit reticulocyte lysate, luciferase refolding luminescence, 3 h; inhibition, % at 5.9 µM; 2,300 compounds, 64% hits; AID 1846; in the data active = inhibition above about 18%;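 note: 0% = vehicle wells and 100% = reference inhibitor wells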
FLuc counter = blocks native firefly luciferase in HSP90 counter-screen | shares compounds with HSP90 inh | purified native firefly luciferase, luminescence | inhibition, % at 5.9 µM | 2,300 compounds, 48% hits | AID 1847;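 active = inhibition above the mean inhibition of all tested sample wells plus 3 SD, cut at about 10% in these data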;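 note: 0% = DMSO with luciferase and 100% = wells lacking luciferase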
Target sequence (P08659 whole entry, looked up): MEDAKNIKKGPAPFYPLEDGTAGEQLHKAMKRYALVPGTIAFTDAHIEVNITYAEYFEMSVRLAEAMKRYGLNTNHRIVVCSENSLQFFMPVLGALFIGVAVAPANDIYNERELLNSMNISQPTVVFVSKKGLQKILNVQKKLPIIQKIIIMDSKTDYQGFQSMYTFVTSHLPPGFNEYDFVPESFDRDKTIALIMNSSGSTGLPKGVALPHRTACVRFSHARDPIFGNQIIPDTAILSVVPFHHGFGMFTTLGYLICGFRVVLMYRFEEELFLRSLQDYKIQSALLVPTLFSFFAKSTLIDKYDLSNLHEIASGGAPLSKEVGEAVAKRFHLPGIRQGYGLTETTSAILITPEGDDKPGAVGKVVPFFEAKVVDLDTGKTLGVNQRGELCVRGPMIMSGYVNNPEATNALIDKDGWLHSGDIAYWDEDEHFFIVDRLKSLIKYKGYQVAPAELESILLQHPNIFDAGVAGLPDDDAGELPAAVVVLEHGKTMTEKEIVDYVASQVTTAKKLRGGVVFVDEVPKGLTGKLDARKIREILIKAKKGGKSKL
* hit, by the source's call.

For Cc1ccc(C(=O)Nc2ccc(C(=O)O)cc2NC(=O)c2ccc(C)cc2)cc1 the results were TWEAK Fn14 block 41.0, HSF1 inhib -51.4*, HSP90 inh 60.3*, HSF1 activator -54.9, EBV LMP1 NFkB -10.8, TROY signal inh 13.2, HSP90 inh confirm 55.1* and FLuc counter 36.8*.
`COCc1c(C(=O)Nc2nnc(C3CC3)s2)oc2ccccc12` gave TWEAK Fn14 block -13.6, EBV LMP1 NFkB -5.6 and TROY signal inh -26.4.
Screening CC(=O)Nc1ccc(NC(=O)COc2ccc(Br)cc2C)cc1 returned TWEAK Fn14 block -1.4, HSF1 inhib 4.3, HSP90 inh -1.3, HSF1 activator 17.2, EBV LMP1 NFkB 5.0 and TROY signal inh -9.4.
`Cc1[nH]nc2c1C1(CCN(C(=O)OCc3ccccc3)CC1)C(C#N)=C(N)O2` gave TWEAK Fn14 block 7.3, HSF1 inhib -5.3, HSP90 inh 24.0*, HSF1 activator 0.1, EBV LMP1 NFkB 0.4, TROY signal inh 13.0, HSP90 inh confirm 7.4 and FLuc counter 3.9.
CCc1ccc(S(=O)(=O)/N=C2\C=C(Nc3ccc(O)cc3)C(=O)c3ccccc32)cc1 was read as TWEAK Fn14 block 94.1*, HSF1 inhib -95.2*, HSP90 inh 31.1*, HSF1 activator -95.6, EBV LMP1 NFkB 90.2*, TROY signal inh 73.6*, HSP90 inh confirm 71.6* and FLuc counter -8.0.
For COC(=O)C[C@H]1C[C@H]2c3cc(NC(=O)Nc4ccc(C(F)(F)F)cc4)ccc3O[C@H]2[C@@H](CO)O1 the results were TWEAK Fn14 block 1.8, EBV LMP1 NFkB 2.9 and TROY signal inh -0.8.
For O=C(NC1CC1)c1ccc(-c2nc3ccccc3s2)s1 the results were TWEAK Fn14 block 96.7*, HSF1 inhib -39.1, HSP90 inh 76.0*, HSF1 activator -45.7, EBV LMP1 NFkB 42.3*, TROY signal inh 70.8*, HSP90 inh confirm 80.5* and FLuc counter 77.1*.
`Cc1ccc(NCc2nc3ccccc3n2C)c(C)c1` gave TWEAK Fn14 block 42.4, HSF1 inhib 32.7, HSP90 inh 28.5*, HSF1 activator 63.6*, EBV LMP1 NFkB -0.9, TROY signal inh -66.1, HSP90 inh confirm 45.1* and FLuc counter 39.3*.
CC(=O)C1=C(O)C(=CC=Cc2ccccc2)OC1=O was read as TWEAK Fn14 block 4.8, EBV LMP1 NFkB -9.0 and TROY signal inh -19.5.
Screening CC1=C(C(=O)N(C(C)C)C(C)C)CC(CC(=O)NCCCCc2ccccc2)C(=O)N1Cc1ccc(C(C)(C)C)cc1 (stereo not given) returned TWEAK Fn14 block 2.3 and TROY signal inh 13.3.
For CCC(=O)NC(c1cccs1)c1cc(Cl)c2cccnc2c1O (stereo not given) the results were TWEAK Fn14 block 12.8, HSF1 inhib inconclusive, HSP90 inh 3.6, HSF1 activator -57.5, EBV LMP1 NFkB 20.7 and TROY signal inh -4.6.
Screening CCOc1ccc(/C=C/C(=O)Oc2ccccc2)cc1 returned TWEAK Fn14 block -52.4, HSF1 inhib 3.9, HSP90 inh -4.0, HSF1 activator 18.3, EBV LMP1 NFkB -5.1 and TROY signal inh -48.3.
`CCOC(=O)N1N=C(c2ccc(OC)cc2)CC1(O)C(F)(F)F` (stereo not given) gave TWEAK Fn14 block 26.7, HSF1 inhib 20.0, HSP90 inh 21.8*, HSF1 activator 29.1, EBV LMP1 NFkB 5.5, TROY signal inh 6.3, HSP90 inh confirm 38.8* and FLuc counter 26.2*.
Screening NC(=O)NC(=O)C(Nc1ccc(N2CCCCC2)cc1)c1ccccc1 (stereo not given) returned TWEAK Fn14 block 37.3, HSF1 inhib -2.9, HSP90 inh 23.4*, HSF1 activator -17.1, EBV LMP1 NFkB -2.7, TROY signal inh 44.4, HSP90 inh confirm 10.0 and FLuc counter 6.0.
Cc1ccc(C(=O)CCS(=O)(=O)c2ccc(F)cc2)cc1 was read as TWEAK Fn14 block 3.7, HSF1 inhib -2.4, HSP90 inh 37.8*, HSF1 activator -1.0, EBV LMP1 NFkB 5.3, TROY signal inh 2.8, HSP90 inh confirm 57.7* and FLuc counter 79.4*.

Screening results: PubChem BioAssay, several laboratories
